# Experiments:
# Conditions in all cases: concentration: 1 μM, replicates: in singlicate; n = 1
# CAMKK1 = tested on: CAMKK1
# CAMKK2 = tested on: CAMKK2
# CASK = tested on: CASK
# CDC2L1 = tested on: T1, CDC2L1
# T1 construct: gene CDK11B
# CDC2L2 = tested on: CDC2L2
# CDC2L5 = tested on: T2, CDC2L5
# T2 construct: gene CDK13
# CDK11 = tested on: T3, CDK11
# T3 construct: gene CDK19
# CDK2 = tested on: CDK2
# CDK3 = tested on: CDK3
# CDK4-cyclinD1 = tested on: CDK4-cyclinD1
# CDK4-cyclinD3 = tested on: CDK4-cyclinD3
# CDK4 = tested on: CDK4
# CDK5 = tested on: CDK5
# CDK7 = tested on: CDK7
# CDK8 = tested on: CDK8
# CDK9 = tested on: CDK9
# CDKL1 = tested on: CDKL1
# CDKL2 = tested on: CDKL2
# CDKL3 = tested on: CDKL3
# CDKL5 = tested on: CDKL5
# 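Note: KINOMEscan kinase panel screen.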
Structure (SMILES),%Inh (CAMKK1) [%],%Inh (CAMKK2) [%],%Inh (CASK) [%],%Inh (CDC2L1) [%],%Inh (CDC2L2) [%],%Inh (CDC2L5) [%],%Inh (CDK11) [%],%Inh (CDK2) [%],%Inh (CDK3) [%],%Inh (CDK4-cyclinD1) [%],%Inh (CDK4-cyclinD3) [%],%Inh (CDK4) [%],%Inh (CDK5) [%],%Inh (CDK7) [%],%Inh (CDK8) [%],%Inh (CDK9) [%],%Inh (CDKL1) [%],%Inh (CDKL2) [%],%Inh (CDKL3) [%],%Inh (CDKL5) [%]
COc1ccc(Nc2ncc(C#N)c(Nc3ccccc3C(N)=O)n2)cc1N1CCN(C)CC1.Cl [GSK1558669],96.9,98.5,75,0,1,69,0,96.3,90,94.8,90,93.9,99.7,99.8,0,72,89,94.7,0,29
Cc1ccc(C(=O)NCC(N)=O)cc1-n1c(C)cc(OCc2ccc(F)cc2F)c(Br)c1=O,3,0,0,7,20,0,0,0,0,0,0,0,0,0,8,0,44,3,9,0
Nc1nccc(-c2c(-c3ccc(F)cc3)ncn2C2CCN(CC(F)(F)F)CC2)n1 [SB-236560],13,88,0,0,0,43,17,0,11,49,97.9,52,0,10,70,0,18,11,0,0
N#Cc1c(N2CCOCC2)sc(-c2ccn[nH]2)c1-c1ccc(Cl)cc1,0,0,0,0,11,0,7,0,5,31,2,29,15,43,0,0,0,0,0,0
Fc1ccc(-c2ncn(CCCN3CCOCC3)c2-c2cccnc2)cc1 [SB-211743],0,0,6,0,0,0,0,0,16,0,0,1,0,8,0,0,28,0,0,0
O=C(NCCNc1ccnc(Nc2ccc(F)cc2)n1)Nc1ccccc1F [GSK1379880],0,0,1,0,9,0,0,0,20,0,3,28,0,0,0,0,0,15,0,0
Cn1ccc2ncnc(Oc3ccc(NC(=O)Nc4ccncc4)c(Cl)c3)c21,0,2,0,0,0,25,0,0,0,0,0,0,0,0,0,0,0,0,0,49
O=c1cc(N2CCOCC2)nc2n(Cc3cccc4ccccc34)ccn12 [GSK2333389],0,0,0,0,0,0,0,12,0,0,0,0,0,0,13,1,0,4,0,0
COc1cc2ncn(-c3cc(OCc4sccc4Cl)c(C(N)=O)s3)c2cc1OC [GSK448459],4,76,12,0,10,0,9,0,8,0,0,12,0,0,69,0,23,33,0,0
Cc1c(Cn2c(C)nn3c(=O)cc(N4CCOC(C)C4)nc23)cccc1C(F)(F)F (centres unmarked) [GSK2344444],0,0,0,0,0,0,0,0,4,0,0,25,0,0,0,2,0,4,0,0

# — paper PMC5540273 (PLoS ONE, 2017)
